Assays:
Experiment in all cases: DAPPL (digital affinity profiling via proximity ligation, sequencing); 10 mM Tris-HCl pH 7.5, 50 mM NaCl, 1 mM DTT, 4% glycerol, room temperature, 30 min; GST-TFs on glutathione beads, 16-mer random dsDNA library, 0.1% formaldehyde crosslink after washing; high values mean tight binding
Conditions in all cases: protein: recombinant; tags: N-terminal GST; dsDNA, one strand shown
FLI1 = target: T1, FLI1 (Homo sapiens, UniProt Q01543 1-452)
T1 sequence: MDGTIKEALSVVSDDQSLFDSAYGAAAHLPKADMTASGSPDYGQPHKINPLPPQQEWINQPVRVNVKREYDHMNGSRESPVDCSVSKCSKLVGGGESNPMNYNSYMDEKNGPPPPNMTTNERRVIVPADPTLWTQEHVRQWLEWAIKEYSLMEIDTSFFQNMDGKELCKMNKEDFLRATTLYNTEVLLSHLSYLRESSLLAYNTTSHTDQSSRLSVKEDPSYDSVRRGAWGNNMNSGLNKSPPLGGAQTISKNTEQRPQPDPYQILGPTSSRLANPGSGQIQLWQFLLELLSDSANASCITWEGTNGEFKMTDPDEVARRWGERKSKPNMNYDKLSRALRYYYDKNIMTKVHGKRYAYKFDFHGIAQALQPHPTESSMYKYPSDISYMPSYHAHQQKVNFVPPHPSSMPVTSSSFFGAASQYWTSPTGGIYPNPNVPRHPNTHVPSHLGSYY
Outline: (§1)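 Binding signal is each hexamer's read frequency for a factor divided by its frequency in the tag-only sample. The factors were GST-fused human transcription factors from yeast, captured on glutathione beads, DNA-barcoded and pooled with that sample. Pools were incubated with 200 nmole of a random double-stranded 16-mer DNA library in Tris/NaCl/DTT/glycerol buffer at room temperature for 30 min, then washed, crosslinked with 0.1% formaldehyde, proximity-ligated with BsaI/T4 ligase (1 h, 37 °C), PCR-amplified and sequenced on an Illumina NextSeq500.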

ELK1 = target: T2, ELK1 (Homo sapiens, UniProt P19419 1-428)
T2 sequence: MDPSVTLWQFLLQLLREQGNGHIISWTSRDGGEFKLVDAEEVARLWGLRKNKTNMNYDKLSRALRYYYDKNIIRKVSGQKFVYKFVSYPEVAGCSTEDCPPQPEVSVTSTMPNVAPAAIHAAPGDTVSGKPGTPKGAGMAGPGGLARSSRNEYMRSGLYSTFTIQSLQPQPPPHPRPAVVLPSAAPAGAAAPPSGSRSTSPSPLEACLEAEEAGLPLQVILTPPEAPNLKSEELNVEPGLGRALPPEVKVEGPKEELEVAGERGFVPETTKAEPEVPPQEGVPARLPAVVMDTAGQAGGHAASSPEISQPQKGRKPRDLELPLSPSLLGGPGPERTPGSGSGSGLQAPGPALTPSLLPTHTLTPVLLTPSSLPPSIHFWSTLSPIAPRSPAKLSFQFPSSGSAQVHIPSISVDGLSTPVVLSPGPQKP
Outline: as §1

GABPA = target: T3, GABPA (Homo sapiens, UniProt Q06546 1-454)
T3 sequence: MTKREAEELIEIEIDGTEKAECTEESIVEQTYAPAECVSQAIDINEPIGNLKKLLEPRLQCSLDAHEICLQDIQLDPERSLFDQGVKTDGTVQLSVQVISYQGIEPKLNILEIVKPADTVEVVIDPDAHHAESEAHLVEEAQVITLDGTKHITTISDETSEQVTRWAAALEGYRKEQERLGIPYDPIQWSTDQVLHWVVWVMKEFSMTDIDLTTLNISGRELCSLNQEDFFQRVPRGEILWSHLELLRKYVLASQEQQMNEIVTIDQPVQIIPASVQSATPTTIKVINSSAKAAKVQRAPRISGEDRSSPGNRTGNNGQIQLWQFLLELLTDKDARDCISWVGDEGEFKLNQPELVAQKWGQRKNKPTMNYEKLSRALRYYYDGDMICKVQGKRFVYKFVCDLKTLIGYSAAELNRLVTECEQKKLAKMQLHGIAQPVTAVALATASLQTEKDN
Outline: as §1

ERG = target: T4, ERG (Homo sapiens, UniProt P11308 1-479)
T4 sequence: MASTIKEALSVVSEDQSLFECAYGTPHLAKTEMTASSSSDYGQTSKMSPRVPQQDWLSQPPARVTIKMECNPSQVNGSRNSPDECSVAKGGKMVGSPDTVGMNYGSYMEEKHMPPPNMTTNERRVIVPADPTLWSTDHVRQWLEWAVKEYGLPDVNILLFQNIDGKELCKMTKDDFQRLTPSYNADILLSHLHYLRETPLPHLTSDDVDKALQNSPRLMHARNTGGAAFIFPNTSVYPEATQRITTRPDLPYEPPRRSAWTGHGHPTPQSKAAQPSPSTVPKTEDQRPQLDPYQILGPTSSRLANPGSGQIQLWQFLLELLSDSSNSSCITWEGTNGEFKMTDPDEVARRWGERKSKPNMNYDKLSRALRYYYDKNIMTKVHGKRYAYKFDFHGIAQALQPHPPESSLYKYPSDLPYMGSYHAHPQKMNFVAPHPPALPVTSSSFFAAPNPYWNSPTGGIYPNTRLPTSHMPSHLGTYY
Outline: as §1

ELF1 = ELF1 (Homo sapiens, UniProt P32519 1-619)
Chain of ELF1 (P32519 whole entry): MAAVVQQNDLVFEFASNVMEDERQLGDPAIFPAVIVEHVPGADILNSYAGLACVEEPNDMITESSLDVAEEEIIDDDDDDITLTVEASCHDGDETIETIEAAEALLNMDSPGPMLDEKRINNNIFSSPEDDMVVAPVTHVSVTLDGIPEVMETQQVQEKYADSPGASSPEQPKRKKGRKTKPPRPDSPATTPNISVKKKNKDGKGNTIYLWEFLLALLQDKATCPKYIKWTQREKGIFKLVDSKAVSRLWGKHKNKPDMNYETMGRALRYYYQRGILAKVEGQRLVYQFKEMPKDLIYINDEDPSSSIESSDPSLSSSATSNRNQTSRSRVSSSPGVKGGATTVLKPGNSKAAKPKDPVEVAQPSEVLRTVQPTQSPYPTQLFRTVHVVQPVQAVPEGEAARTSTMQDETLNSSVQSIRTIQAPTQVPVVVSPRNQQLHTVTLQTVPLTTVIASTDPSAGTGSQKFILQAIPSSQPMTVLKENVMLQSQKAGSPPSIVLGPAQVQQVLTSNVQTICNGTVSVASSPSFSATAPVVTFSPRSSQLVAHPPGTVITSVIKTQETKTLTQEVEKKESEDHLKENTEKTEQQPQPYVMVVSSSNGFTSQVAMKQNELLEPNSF
Outline: as §1

EHF = target: T5, EHF (Homo sapiens, UniProt Q9NZC4 1-300)
T5 sequence: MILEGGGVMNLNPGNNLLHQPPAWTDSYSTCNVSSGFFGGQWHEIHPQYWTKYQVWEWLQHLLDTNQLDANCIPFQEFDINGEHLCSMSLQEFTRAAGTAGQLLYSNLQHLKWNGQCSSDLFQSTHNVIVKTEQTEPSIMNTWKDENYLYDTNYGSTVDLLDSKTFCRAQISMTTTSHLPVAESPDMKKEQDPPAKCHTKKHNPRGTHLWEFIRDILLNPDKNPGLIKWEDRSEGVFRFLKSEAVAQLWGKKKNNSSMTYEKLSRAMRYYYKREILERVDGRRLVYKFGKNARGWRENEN
Outline: as §1

SPI1 = SPI1 (Homo sapiens, UniProt P17947 1-270)
Outline: as §1

SPIB = SPIB (Homo sapiens, UniProt Q01892 1-262)
Chain of SPIB (Q01892 whole entry): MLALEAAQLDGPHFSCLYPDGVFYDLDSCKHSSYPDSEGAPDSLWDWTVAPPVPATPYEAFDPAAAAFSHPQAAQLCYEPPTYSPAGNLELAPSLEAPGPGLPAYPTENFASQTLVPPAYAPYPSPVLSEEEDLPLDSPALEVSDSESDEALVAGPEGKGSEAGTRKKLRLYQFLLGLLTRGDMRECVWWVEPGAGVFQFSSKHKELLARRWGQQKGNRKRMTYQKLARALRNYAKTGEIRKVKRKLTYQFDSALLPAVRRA
Outline: as §1

ELK3 = target: T6, ELK3 (Homo sapiens, UniProt P41970 1-407)
T6 sequence: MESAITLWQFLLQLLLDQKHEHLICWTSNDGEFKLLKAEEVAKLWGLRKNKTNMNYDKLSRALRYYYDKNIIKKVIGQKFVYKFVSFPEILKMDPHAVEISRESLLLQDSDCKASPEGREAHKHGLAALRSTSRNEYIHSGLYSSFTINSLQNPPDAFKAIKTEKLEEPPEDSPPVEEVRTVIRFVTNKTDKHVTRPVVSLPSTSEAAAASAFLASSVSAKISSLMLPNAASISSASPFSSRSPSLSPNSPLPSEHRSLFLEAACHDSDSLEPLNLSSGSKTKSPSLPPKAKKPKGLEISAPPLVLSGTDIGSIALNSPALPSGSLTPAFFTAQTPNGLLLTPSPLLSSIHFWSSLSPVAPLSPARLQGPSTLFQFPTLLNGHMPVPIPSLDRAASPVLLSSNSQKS
Outline: as §1

| Sequence | binding signal (FLI1) | binding signal (ELK1) | binding signal (GABPA) | binding signal (ERG) | binding signal (ELF1) | binding signal (EHF) | binding signal (SPI1) | binding signal (SPIB) | binding signal (ELK3) |
| --- | --- | --- | --- | --- | --- | --- | --- | --- | --- |
| CGAAAA | 1.07 fold enrichment (6-mer frequency, TF over GST control) | 1.07 fold enrichment (6-mer frequency, TF over GST control) | 1.17 fold enrichment (6-mer frequency, TF over GST control) | 1.06 fold enrichment (6-mer frequency, TF over GST control) | 1.05 fold enrichment (6-mer frequency, TF over GST control) | 1.14 fold enrichment (6-mer frequency, TF over GST control) | 1.1 fold enrichment (6-mer frequency, TF over GST control) | 1.04 fold enrichment (6-mer frequency, TF over GST control) | 1.01 fold enrichment (6-mer frequency, TF over GST control) |
| CCGGAC | 1.47 fold enrichment (6-mer frequency, TF over GST control) | 1.48 fold enrichment (6-mer frequency, TF over GST control) | 1.41 fold enrichment (6-mer frequency, TF over GST control) | 1.74 fold enrichment (6-mer frequency, TF over GST control) | 1.44 fold enrichment (6-mer frequency, TF over GST control) | 1.56 fold enrichment (6-mer frequency, TF over GST control) | 1.41 fold enrichment (6-mer frequency, TF over GST control) | 1.57 fold enrichment (6-mer frequency, TF over GST control) | 1.38 fold enrichment (6-mer frequency, TF over GST control) |
| AAACTT | 1.27 fold enrichment (6-mer frequency, TF over GST control) | 1.22 fold enrichment (6-mer frequency, TF over GST control) | 1.31 fold enrichment (6-mer frequency, TF over GST control) | 1.24 fold enrichment (6-mer frequency, TF over GST control) | 1.24 fold enrichment (6-mer frequency, TF over GST control) | 1.31 fold enrichment (6-mer frequency, TF over GST control) | 1.24 fold enrichment (6-mer frequency, TF over GST control) | 1.25 fold enrichment (6-mer frequency, TF over GST control) | 1.3 fold enrichment (6-mer frequency, TF over GST control) |
| GTAACA | 1.24 fold enrichment (6-mer frequency, TF over GST control) | 1.1 fold enrichment (6-mer frequency, TF over GST control) | 1.05 fold enrichment (6-mer frequency, TF over GST control) | 1.06 fold enrichment (6-mer frequency, TF over GST control) | 1.13 fold enrichment (6-mer frequency, TF over GST control) | 1.21 fold enrichment (6-mer frequency, TF over GST control) | 1.12 fold enrichment (6-mer frequency, TF over GST control) | 1.03 fold enrichment (6-mer frequency, TF over GST control) | 1.19 fold enrichment (6-mer frequency, TF over GST control) |
| GCTGTA | 1.02 fold enrichment (6-mer frequency, TF over GST control) | 1.04 fold enrichment (6-mer frequency, TF over GST control) | 1.15 fold enrichment (6-mer frequency, TF over GST control) | 1.08 fold enrichment (6-mer frequency, TF over GST control) | 1.21 fold enrichment (6-mer frequency, TF over GST control) | 1.1 fold enrichment (6-mer frequency, TF over GST control) | 1.04 fold enrichment (6-mer frequency, TF over GST control) | 1.04 fold enrichment (6-mer frequency, TF over GST control) | 1.14 fold enrichment (6-mer frequency, TF over GST control) |
| TATCTG | 1.3 fold enrichment (6-mer frequency, TF over GST control) | 1.12 fold enrichment (6-mer frequency, TF over GST control) | 1.21 fold enrichment (6-mer frequency, TF over GST control) | 1.25 fold enrichment (6-mer frequency, TF over GST control) | 1.26 fold enrichment (6-mer frequency, TF over GST control) | 1.16 fold enrichment (6-mer frequency, TF over GST control) | 1.21 fold enrichment (6-mer frequency, TF over GST control) | 1.16 fold enrichment (6-mer frequency, TF over GST control) | 1.21 fold enrichment (6-mer frequency, TF over GST control) |
| CATGAT | 1.15 fold enrichment (6-mer frequency, TF over GST control) | 1.06 fold enrichment (6-mer frequency, TF over GST control) | 1.19 fold enrichment (6-mer frequency, TF over GST control) | 1.03 fold enrichment (6-mer frequency, TF over GST control) | 1.09 fold enrichment (6-mer frequency, TF over GST control) | 1.09 fold enrichment (6-mer frequency, TF over GST control) | 1.03 fold enrichment (6-mer frequency, TF over GST control) | 1.04 fold enrichment (6-mer frequency, TF over GST control) | 1.19 fold enrichment (6-mer frequency, TF over GST control) |
| ACCCGC | 1.27 fold enrichment (6-mer frequency, TF over GST control) | 1.29 fold enrichment (6-mer frequency, TF over GST control) | 1.35 fold enrichment (6-mer frequency, TF over GST control) | 1.21 fold enrichment (6-mer frequency, TF over GST control) | 1.33 fold enrichment (6-mer frequency, TF over GST control) | 1.2 fold enrichment (6-mer frequency, TF over GST control) | 1.32 fold enrichment (6-mer frequency, TF over GST control) | 1.27 fold enrichment (6-mer frequency, TF over GST control) | 1.32 fold enrichment (6-mer frequency, TF over GST control) |

From PMC7862700, “An all-to-all approach to the identification of sequence-specific readers for epigenetic DNA modifications on cytosine”
